Screening data (PubChem BioAssay)
AMA1 RON2 block – qHTS for Inhibitors of AMA1-RON; Towards Development of Antimalarial Drug Lead: Primary Screen; Plasmodium falciparum AMA1 (3D7) - RON2 peptide interaction; AlphaScreen AMA1-biotinylated RON2 peptide binding; Potency, µM (series often up to 58.2 µM), usual class: inhibitors; 360,000 compounds, 0.2% hits; AID 720542, 2013; further: nearly all actives have a fitted effect of over 45% in size
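AMA1 (3D7) with his tag at 25 nM final met compounds first, then biotinylated RON2 peptide at 25 nM; detection used donor plus acceptor beads, 10 µg/mL apiece, read by AlphaScreen after 30 min at room temperature.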
CHX counter – Cycloheximide Counterscreen for Small Molecule Inhibitors of Shiga Toxin; 300,000 compounds, 12% hits; max response, %; cell reporter, cycloheximide protein synthesis inhibition counterscreen; AID 2314, 2010; in the data active means max response mostly above about 13%, no sharp cut-off; inactive means mostly below about 14%; further: read at 38.3 µM for the half of the compounds with a filed dose
Pf growth 48h – Primary qHTS for delayed death inhibitors of the malarial parasite plastid, 48 hour incubation | AID 504832, 2011 | Potency, µM (top dose mostly 28.7 µM), hits mostly inhibitors | 310,000 compounds, 5.9% hits | P. falciparum luciferase growth in erythrocytes, 48 h
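Read-out is firefly luciferase luminescence from an integrated reporter in P. falciparum, so falling signal marks reduced parasite growth. Infected erythrocytes were at 2% hematocrit and 0.1% parasitemia (final) in Albumax-supplemented RPMI 1640.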
Pf growth 96h – Primary qHTS for delayed death inhibitors of the malarial parasite plastid, 96 hour incubation; P. falciparum luciferase reporter growth, 96 h; Potency, µM (doses to about 28.7 µM), actives largely listed as inhibitors; 320,000 compounds, 6.9% hits; AID 504834, 2011
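Readout is luminescence from an integrated firefly luciferase in P. falciparum. Red cells, 2% hematocrit and 0.05% parasitemia final, were cultured with compound through two parasite generations (96 hours) at 37 C, 5% CO2.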
SARS PLpro yeast – qHTS of Yeast-based Assay for SARS-CoV PLP; 330,000 compounds, 0.19% hits; Potency, µM (top dose mostly 32.9 µM), most hits filed as activators; S. cerevisiae expressing SARS-CoV PLpro, growth rescue; calls by dose curve; further: nearly all actives have a fitted effect of over 55% in size
Shiga inhibitor – A qHTS for Small Molecule Inhibitors of Shiga Toxin; inhibition, % at 38.7 µM; 290,000 compounds, 9.2% hits; Vero cells, Shiga toxin protein synthesis inhibition reporter; in the data active means inhibition mostly above about 28%, no sharp cut-off; inactive means mostly below about 43%
Of the large screens only hits and unclear results are named; the others gave an inactive call. The list is not random: actives were taken first. Their share in the collection is about 19%. Unless noted, the call rests on the fitted dose curve; in most records, active means well fitted curve in the direction sought with a large enough effect; inconclusive means small, poorly fitted or top-dose-only effect, or another doubt; inactive means no such curve, though single readings can be large; an effect the other way counts as inactive or inconclusive.

C/C=C\C(=O)Nc1cccc(C2=NOC3(C2)C[C@H](C(N)=O)N(C(=O)Cc2ccc([N+](=O)[O-])cc2)C3)c1 (some centres undefined)	Pf growth 48h inconclusive, Pf growth 96h 11.7µM
c1ccc(SCc2nc(-c3ccncc3)n[nH]2)nc1	Shiga inhibitor 46
COC(=O)c1cc(C(=O)Nc2ccc(C)cn2)cc([N+](=O)[O-])c1	Pf growth 96h 12µM
O=C(NCc1ccco1)c1sc2cc(F)ccc2c1Cl	CHX counter 39, Pf growth 96h 15µM, Shiga inhibitor 86
CC1(C)C(=O)N(c2ccccc2)C(=O)c2ccccc21	none (no result: CHX counter, Pf growth 48h, Pf growth 96h, SARS PLpro yeast, Shiga inhibitor)
O=C1CSC(c2ccccn2)N1c1ccc(C(F)(F)F)cc1 (centres undefined)	Pf growth 48h 2.9µM, Pf growth 96h inconclusive
Cc1ccc(C(=O)Nc2ncc(C)s2)o1	CHX counter 35.2 (no result: Pf growth 48h)
CC1=NN(c2ccc(C(=O)O)cc2)C(=O)/C1=C\c1ccc(OC(=O)c2cccs2)cc1	CHX counter 16
COc1ccc(/C=N/NC(=O)c2ccccc2NC(=O)c2ccco2)c(OC)c1	none
Cn1c(SCC(=O)N/N=C/c2cc([N+](=O)[O-])ccc2O)nnc1-c1ccccc1	Pf growth 48h inconclusive, Pf growth 96h inconclusive
O=C(NC1=NCCS1)c1sc2cc(F)ccc2c1Cl	CHX counter 77, Shiga inhibitor 96
CC(C)C[C@H]1C(=O)N2CCC[C@H]2[C@]2(O)O[C@](NC(=O)[C@@H]3C=C4c5cccc6[nH]cc(c56)C[C@H]4N(C)C3)(C(C)C)C(=O)N12	Pf growth 48h 2.9µM, Pf growth 96h 3.7µM (no result: CHX counter, SARS PLpro yeast, Shiga inhibitor)
CC(C)(C#N)NC(=O)C(=O)c1c(-c2ccccc2)cc2ccccn12	none
COc1ccc(Cn2cc(CN3CC(N4CCN(Cc5ccccc5F)CC4)CS3(=O)=O)nn2)cc1 (centres undefined)	none (no result: CHX counter, Pf growth 48h, Pf growth 96h, SARS PLpro yeast, Shiga inhibitor)
c1cncc(-c2nc(-c3ccc4c(c3)OCO4)cs2)c1	CHX counter 28, Shiga inhibitor 85 (no result: Pf growth 96h)
Cc1ccc(NNC(=O)C(=O)N2CCCCC2)cc1	none
COCCNC(=O)C(c1ccc(C)o1)N(C(=O)Cn1nnc2ccccc21)c1ccccc1 (centres undefined)	Pf growth 96h inconclusive
CCOC(=O)Cc1nn[nH]n1	none
CCCCN(CCCC)c1ncnc2nc[nH]c12	none
COc1ccc(C)cc1NS(=O)(=O)c1ccc2c(c1)N(C)CCO2	none
Cc1cc(C)cc(NC(=S)NCC2CCN(C(C)c3ccccc3)C2)c1 (centres undefined)	Pf growth 48h inconclusive, Pf growth 96h 5.2µM
CC1Cc2nc(SCC(=O)Nc3ccc4c(c3)OCCO4)n(C)c(=O)c2S1 (centres undefined)	CHX counter 9.0, Pf growth 48h inconclusive, Pf growth 96h inconclusive
Cc1ccc(C2c3[nH]c4ccccc4c3C[C@H]3C(=O)N(c4ccccc4C(=O)N4CCC[C@@H]4C(=O)O)C(=O)N23)cc1 (some centres undefined)	Pf growth 48h inconclusive, Pf growth 96h inconclusive
COc1ccc(/C(C)=N/NC(=O)c2nc(C)cc(C)n2)cc1	CHX counter 32, Shiga inhibitor 50 (no result: Pf growth 96h)
Cc1nc(N)sc1-c1nnc(SCC(=O)Nc2nccs2)n1C	none (no result: Pf growth 96h)
O=C(c1cn(-c2ccccc2)nc1-c1cccnc1)N1CCCC(C(F)(F)F)C1 (centres undefined)	Pf growth 48h inconclusive, Pf growth 96h inconclusive (no result: CHX counter, Shiga inhibitor)
Cc1cc(C(=O)Nc2ccc([N+](=O)[O-])cn2)cs1	CHX counter 41, Shiga inhibitor 141
CCOC(=O)C(=NC(C)CC)NNc1ccc(Br)cc1 (centres undefined)	AMA1 RON2 block inconclusive
Brc1ccc(/C=N/Nc2ccccn2)cc1	CHX counter 40, Pf growth 96h inconclusive, Shiga inhibitor 182
CCOC(=O)c1c(C)n(C)c2cc(-c3ccc(F)cc3)c(O)cc12	Pf growth 48h 7.4µM
O=C(c1cnc2ccc3ccccc3c2c1)c1cc(F)ccc1O	CHX counter 46, Pf growth 48h 3.7µM, Pf growth 96h inconclusive, Shiga inhibitor 69
CC(c1cc2ccccc2s1)N(O)C(N)=O (centres undefined)	Pf growth 96h 0.38µM (no result: AMA1 RON2 block)
S=C1Nc2ccccc2Sc2ccccc21	Pf growth 96h inconclusive
COc1cccc(OCCn2c(C)c(/C=N/n3cnnc3)c3ccccc32)c1	Pf growth 96h inconclusive
COCCNC(=O)c1c(N)n(CCCn2ccnc2)c2nc3ccccc3nc12	Pf growth 48h 7.4µM, Pf growth 96h inconclusive
Cc1cc(C(=O)COC(=O)c2cc(Cl)c(O)c(Cl)c2)c(C)n1C	AMA1 RON2 block inconclusive (no result: CHX counter, Shiga inhibitor)
CC(C)N1C(=O)C(Cc2nc3ccccc3c(=O)n2-c2ccccc2)c2ccccc21 (centres undefined)	Pf growth 48h 9.3µM, Pf growth 96h 9.3µM
Cc1noc(C(=O)N2CCN(c3ccccc3)CC2)c1Cl	none
CCc1nnc(NC(=O)c2cccnc2SC)s1	none
CC(C)Oc1ccc(CC2CC(=O)NC2=O)cc1 (centres undefined)	Pf growth 96h 10µM
COc1ccc(NC(=O)COc2ccc(C(=O)OCC(=O)N(C(C)C)C(C)C)cc2OC)cc1	none
Cc1noc(C)c1COC(=O)c1ccccc1NC(=O)c1ccco1	Pf growth 48h inconclusive, Pf growth 96h inconclusive
CC1Cc2nc(SCC(=O)Nc3nccs3)n(Cc3ccccc3)c(=O)c2S1 (centres undefined)	Pf growth 48h 3.3µM, Pf growth 96h 1.5µM
NC(=O)[C@H]1CC2(CC(c3cccc(NC(=O)CC(c4ccccc4)c4ccccc4)c3)=NO2)CN1C(=O)C(c1ccccc1)c1ccccc1 (some centres undefined)	Pf growth 48h 10.4µM, Pf growth 96h 13.1µM
Cn1nccc1C(=O)Nc1nnc(C2CC2)s1	none
Cc1c(CN(C)C)c2c(n1Cc1ccccc1)C(=O)c1ccc(Br)cc1-2	AMA1 RON2 block inconclusive, Pf growth 96h 2.33µM (no result: Pf growth 48h)
Fc1ccc(/C=N/Nc2nn[nH]n2)cc1	none
CNc1ccc2oc(C[C@H]3O[C@@]4(CC[C@H]3C)O[C@H]([C@H](C)C(=O)c3ccc[nH]3)[C@H](C)C[C@H]4C)nc2c1C(=O)O	Pf growth 48h 0.928µM, Pf growth 96h 0.415µM
CCN(CC)CCCn1c2c(c(SCC(=O)Nc3nc4ccccc4s3)nc1=O)CCC2	Pf growth 48h inconclusive, Pf growth 96h 13.1µM (no result: CHX counter, Shiga inhibitor)
CC(=O)Nc1cc(NC(C)=O)cc(C(=O)OCC(=O)c2ccc3c(c2)NC(=O)CO3)c1	none (no result: CHX counter, Shiga inhibitor)
O=C1COc2ccc(C(=O)COC(=O)c3ccco3)cc2N1	CHX counter 27, Pf growth 48h inconclusive, Shiga inhibitor 42
C/C=C/C(=O)Nc1cccc(C2=NOC3(C2)C[C@H](C(N)=O)N(C(=O)c2ccccc2C(=O)c2ccccc2)C3)c1 (some centres undefined)	Pf growth 48h 9.28µM, Pf growth 96h 11.7µM (no result: AMA1 RON2 block)
